# Test results as given in PubChem BioAssay (NCATS).
# Inconclusive results are not listed. Entries that show only a call come without a potency. Activity calls are given as the source filed them. Calls follow the shape of the dose curve; as a rule, active = well fitted activation curve with a large enough effect; inconclusive = small, poorly fitted or top-dose-only effect; inactive = no such curve, though single readings can be large or run the other way.
# Assay: qHTS for Activators of Parkin Expression: LOPAC Validation Assay (FLuc Reporter) (AID 720573)
# Conditions: Cell line, PRKN promoter firefly luciferase reporter; series mostly up to 46.1 µM
# Description: Parkin is an E3 ubiquitin ligase localized in the cytosol of cells expressed in many tissues, including brain, skeletal muscle, heart and liver tissues. One hour after stress induction by mitochondrial uncouplers (which mimic mitochondria damage by decreasing the mitochondrial inner membrane electrochemical gradient that is used to produce ATP), Parkin translocates from the cytosol to mitochondria in many cultured cell types, including neurons and HeLa cells. Administration of other mitochondrial poisons, such as Paraquat and azide in cells lacking mitochondrial DNA (mtDNA), induces Parkin translocation to mitochondria. […] It was proposed that Parkin (together with Pink1) mediates a mitochondrial quality control pathway to maintain organelle population fidelity by removing damaged mitochondria. Understanding the normal physiologic role of Parkin (and Pink1) may uncover novel treatment strategies for sporadic Parkinson's disease patients with mutation in these genes.
# A cell based qHTS in 1536 well format was developed assess modulation of Parkin expression using a neuronal cell line that stably expresses a stably expresses a luminescent coincidence reporter (FLuc and NLuc reporters) behind the Parkin promoter. The LOPAC library is used to validate the assay for quantitative high-throughput screening. The data herein reports the signal from the FLuc reporter. An increase in this signal = activation of Parkin expression. For this assay , a positive control normalized signal increase corresponding to a high quality qHTS curve class in both luminescent channels is the desired outcome for this assay.
# NIH Chemical Genomics Center [NCGC]
# NIH Molecular Libraries Probe Centers Network [MLPCN]
# Assay Submitter (PI): Richard Youle, National Institute of Neurological Disorders and Strokes (NINDS), NIH
# [1] Narendra, D., et al., Parkin is recruited selectively to impaired mitochondria and promotes their autophagy. J Cell Biol, 2008. 183(5): p. 795-803.
# [2] Suen, D.F., et al., Parkin overexpression selects against a deleterious mtDNA mutation in heteroplasmic cybrid cells. Proc Natl Acad Sci U S A, 2010. […] 11835-40.
# [3] Cheng K, Inglese J. A coincedence reporter-gene system for high-throughput screening. Nat Methods. 2012: 9(10);937
# Five microliters (1,500 cells/well) of the Parkin coincidence reporter cells were seeded to 1536 well assay plates (Greiner Catalog # 789173-F) and incubated at 37 C, 5% CO2 for 24 hours. Compounds (23 nL) were pinned using the Kalypsys robotic system equipped with 1536 pin head adaptor in 7-point dose response. The assay plates were incubated for additional 24 hr at 37 C, 5% CO2 followed by a volume reduction in each well to 2 uL using an automated plate washer/aspirator. Following the volume reduction,2 uL of FLuc detection reagent and plates were incubated for 10 minutes at room temperature. The FLuc luminescence signal was obtained using the PerkinElmer ViewLux plate imager and then 2 uL of NanoLuc detection reagent was added to the plates. After another 10 minute incubation, NanoLuc signal was obtained using the PerkinElmer ViewLux plate imager as before. Data from each channel was normalized to DMSO (neutral control) and the positive control compounds (100%).
row,SMILES,Potency
1,CCCCCCCCCCCCCCCCCCNC(=O)OCC(COP(=O)([O-])OCC[n+]1ccsc1)OC (stereo not given),inactive
2,CSc1nc(N)c2ncn([C@@H]3O[C@H](COP(=O)(O)OP(=O)(O)OP(=O)(O)O)[C@@H](O)[C@H]3O)c2n1,inactive
3,NC(=O)C1=CN(C2OC(COP(=O)(O)OP(=O)(O)OC[C@H]3O[C@@H](n4cnc5c(N)ncnc54)[C@H](OP(=O)(O)O)[C@@H]3O)C(O)C2O)C=CC1 (stereo not given in full),inactive
4,CN1CCc2ccccc2Cc2[nH]c3ccccc3c2CC1,inactive
5,O=[N+]([O-])c1ccc(CSc2ncnc3c2ncn3[C@@H]2O[C@H](CO)[C@@H](O)[C@H]2O)cc1,inactive
6,Clc1ccc(N2CCN(Cc3cc4ccccn4n3)CC2)cc1,inactive
7,O=C(CCCCCN1CCN(c2ccccc2-c2ccccc2)CC1)NC1CCCc2ccccc21 (stereo not given),inactive
8,O=c1[nH]c2cc([N+](=O)[O-])c([N+](=O)[O-])cc2[nH]c1=O,inactive
9,CC(C)NCC(O)COc1cccc2ccccc12 (stereo not given),inactive
10,N.N.N.N.N.N.N.N.N.N.N.N.N.N.O.O.[Ru+4].[Ru+5].[Ru+5],inactive
11,O=C(c1cc(O)c(O)c([N+](=O)[O-])c1)c1ccccc1F,inactive
12,N#C/C(=C\c1c[nH]c2ccccc12)C(=O)c1ccc(O)c(O)c1,inactive
13,N#C/C(=C\c1ccc(O)c(O)c1)C(=O)NCCCc1ccccc1,inactive
14,NCCNC(=O)c1ncsc1-c1cccc(F)c1,inactive
15,CO/S(=N\S(=O)(=O)c1ccc(Cl)cc1)c1ccc([N+](=O)[O-])cc1 (stereo not given),inactive
16,CNc1ncnc2c1ncn2[C@@H]1O[C@H](CO)[C@@H](O)[C@H]1O,inactive
17,CC(=O)/C=C1\C(=O)N(C)c2ccccc21,inactive
18,CCN(CC)c1ncnc2c1ncn2[C@@H]1O[C@H](COP(=O)(O)OP(=O)(O)C(Br)(Br)P(=O)(O)O)[C@@H](O)[C@H]1O,inactive
19,N.N.O=C(O)C1(C(=O)O)CCC1.[Pt],inactive
20,CC(COc1ccc(/C=C/c2ccccc2)cc1)[N+](C)(C)C (stereo not given),inactive

row,SMILES,Potency
1,CN1C2CC(OC(=O)[C@H](CO)c3ccccc3)CC1C1OC12 (stereo not given in full),inactive
2,C=C[C@@H]1CN2CC[C@@H]1C[C@H]2[C@H](O)c1ccnc2ccc(OC)cc12,inactive
3,Cc1nc2sccn2c(=O)c1CCN1CCC(=C(c2ccccc2)c2ccc(F)cc2)CC1,inactive
4,NC[C@H]1O[C@@H](n2cnc3c(N)ncnc32)[C@H](O)[C@@H]1O,inactive
5,COc1ccc(/C=C/C(=O)Nc2ccccc2C(=O)O)cc1OC,inactive
6,OCC1O[C@H](O)C(Cl)C(O)C1O (stereo not given in full),inactive
7,O=C(c1ccc(Cl)cc1)N1CCN(c2ccc([N+](=O)[O-])c3ncccc23)CC1,inactive
8,C[C@@H](NC(=O)/C(C#N)=C/c1ccc(O)c(O)c1)c1ccccc1,inactive
9,Cn1c(=O)c2[nH]c(-c3ccccc3)nc2n(C)c1=O,inactive
10,OC[C@H]1O[C@@H](n2cnc3c(NC4CCCC4)ncnc32)[C@H](O)[C@@H]1O,inactive
11,Nc1ncnc2c1ncn2[C@@H]1O[C@H](COP(=O)(O)CP(=O)(O)OP(=O)(O)O)[C@@H](O)[C@H]1O,inactive
12,CCNC(=O)[C@H]1O[C@@H](n2cnc3c(N)nc(NCCc4ccc(CCC(=O)O)cc4)nc32)[C@H](O)[C@@H]1O,inactive
13,CNC(=O)[C@H]1O[C@@H](n2cnc3c(NCc4ccc(N)cc4)ncnc32)[C@H](O)[C@@H]1O,inactive
14,COc1cc(C(O)CO)ccc1OS(=O)(=O)O (stereo not given),inactive
15,CCCCC#Cc1nc(NC)c2ncn([C@@H]3O[C@H](CO)[C@@H](O)[C@H]3O)c2n1,inactive
16,C#C[C@]1(O)CC[C@H]2[C@@H]3CCC4=Cc5oncc5CC4(C)[C@H]3CCC21C (stereo not given in full),inactive
17,c1ccc(-c2ccccn2)nc1,inactive
18,CN(C)CCC(c1ccc(Cl)cc1)c1ccccn1 (stereo not given),inactive
19,OC[C@H]1O[C@@H](n2cnc3c(NC4CCCCC4)ncnc32)[C@H](O)[C@@H]1O,inactive
20,CCc1c(C(=O)NCCc2ccc(N3CCCCC3)cc2)[nH]c2ccc(Cl)cc12,inactive
